In article PMC7862700, “An all-to-all approach to the identification of sequence-specific readers for epigenetic DNA modifications on cytosine” one finds binding signal data, which are given here for 1 sequence.

What all share (experiment): DAPPL (digital affinity profiling via proximity ligation, sequencing); 10 mM Tris-HCl pH 7.5, 50 mM NaCl, 1 mM DTT, 4% glycerol, room temperature, 30 min; GST-TFs on glutathione beads, 16-mer random dsDNA library, 0.1% formaldehyde crosslink after washing; high values mean tight binding
For one test, the target named is T1, FLI1 (Homo sapiens, UniProt Q01543 1-452).
T1 sequence: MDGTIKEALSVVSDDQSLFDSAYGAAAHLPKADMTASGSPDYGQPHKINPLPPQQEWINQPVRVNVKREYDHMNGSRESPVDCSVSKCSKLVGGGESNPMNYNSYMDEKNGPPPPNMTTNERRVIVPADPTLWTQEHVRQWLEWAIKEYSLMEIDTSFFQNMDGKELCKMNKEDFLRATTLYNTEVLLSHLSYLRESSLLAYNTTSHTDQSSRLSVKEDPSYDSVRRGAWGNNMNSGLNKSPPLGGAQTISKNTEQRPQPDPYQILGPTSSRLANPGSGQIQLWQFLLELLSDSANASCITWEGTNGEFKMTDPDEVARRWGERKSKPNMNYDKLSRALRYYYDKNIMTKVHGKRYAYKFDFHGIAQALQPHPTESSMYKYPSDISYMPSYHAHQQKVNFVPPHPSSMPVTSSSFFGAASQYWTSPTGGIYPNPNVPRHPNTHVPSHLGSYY
Conditions: protein: recombinant; tags: N-terminal GST; dsDNA, one strand shown. An outline of the steps:
(§1)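 Pools were built from human transcription factors expressed in yeast as GST fusions, captured on glutathione beads and DNA-barcoded, along with a tag-only sample. Incubation with 200 nmole of a 16-mer random double-stranded DNA library lasted 30 min at room temperature in Tris/NaCl/DTT/glycerol buffer, and was followed by washing, 0.1% formaldehyde crosslinking, proximity ligation, PCR amplification and Illumina NextSeq500 sequencing. Binding signal is the quotient of each hexamer's read frequency for a factor and its frequency for the tag-only sample.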

Another test deals with T2, ELK1 (Homo sapiens, UniProt P19419 1-428).
T2 sequence: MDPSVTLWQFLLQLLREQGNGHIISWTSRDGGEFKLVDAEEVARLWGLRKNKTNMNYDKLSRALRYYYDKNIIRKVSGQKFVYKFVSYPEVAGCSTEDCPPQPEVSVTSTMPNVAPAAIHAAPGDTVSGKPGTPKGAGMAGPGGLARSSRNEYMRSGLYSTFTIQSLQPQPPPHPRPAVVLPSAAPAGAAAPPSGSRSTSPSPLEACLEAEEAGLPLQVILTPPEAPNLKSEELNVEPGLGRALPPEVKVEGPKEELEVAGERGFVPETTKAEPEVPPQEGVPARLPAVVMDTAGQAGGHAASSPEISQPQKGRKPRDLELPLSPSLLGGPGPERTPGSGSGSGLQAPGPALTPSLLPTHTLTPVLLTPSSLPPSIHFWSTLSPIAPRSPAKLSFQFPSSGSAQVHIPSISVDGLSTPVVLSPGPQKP
Conditions: protein: recombinant; tags: N-terminal GST; dsDNA, one strand shown. A digest of the protocol: as §1

In another test the target is T3, GABPA (Homo sapiens, UniProt Q06546 1-454).
T3 sequence: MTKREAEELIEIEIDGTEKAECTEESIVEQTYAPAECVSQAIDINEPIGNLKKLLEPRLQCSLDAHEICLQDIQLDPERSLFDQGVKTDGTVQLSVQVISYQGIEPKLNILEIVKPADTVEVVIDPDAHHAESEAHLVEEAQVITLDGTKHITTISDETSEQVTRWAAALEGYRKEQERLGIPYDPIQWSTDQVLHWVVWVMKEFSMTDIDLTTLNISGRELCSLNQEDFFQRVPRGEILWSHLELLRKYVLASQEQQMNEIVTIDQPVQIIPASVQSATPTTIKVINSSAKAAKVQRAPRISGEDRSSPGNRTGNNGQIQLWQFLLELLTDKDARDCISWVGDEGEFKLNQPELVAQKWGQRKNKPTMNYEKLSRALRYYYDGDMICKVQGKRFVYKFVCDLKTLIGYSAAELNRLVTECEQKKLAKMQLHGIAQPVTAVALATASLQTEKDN
Conditions: protein: recombinant; tags: N-terminal GST; dsDNA, one strand shown. An outline of the steps:
as §1

The target in a further test is T4, ERG (Homo sapiens, UniProt P11308 1-479).
T4 sequence: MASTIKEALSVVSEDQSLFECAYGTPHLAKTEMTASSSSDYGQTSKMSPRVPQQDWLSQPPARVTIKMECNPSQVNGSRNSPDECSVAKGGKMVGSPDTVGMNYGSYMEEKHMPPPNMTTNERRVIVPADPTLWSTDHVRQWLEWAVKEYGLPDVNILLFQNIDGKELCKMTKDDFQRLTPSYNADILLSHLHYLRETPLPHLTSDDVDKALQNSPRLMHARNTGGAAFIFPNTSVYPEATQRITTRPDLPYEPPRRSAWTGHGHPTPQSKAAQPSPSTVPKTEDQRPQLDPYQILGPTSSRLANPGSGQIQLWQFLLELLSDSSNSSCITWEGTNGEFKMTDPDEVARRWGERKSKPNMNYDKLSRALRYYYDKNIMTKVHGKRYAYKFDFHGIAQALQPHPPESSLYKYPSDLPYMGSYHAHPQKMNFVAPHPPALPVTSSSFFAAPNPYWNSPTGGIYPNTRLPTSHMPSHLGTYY
Conditions: protein: recombinant; tags: N-terminal GST; dsDNA, one strand shown. An outline of the steps:
as §1

In a further test the target is ELF1 (Homo sapiens, UniProt P32519 1-619). Conditions: protein: recombinant; tags: N-terminal GST; dsDNA, one strand shown. An outline of the steps: as §1
The target in a further test is T5, EHF (Homo sapiens, UniProt Q9NZC4 1-300).
T5 sequence: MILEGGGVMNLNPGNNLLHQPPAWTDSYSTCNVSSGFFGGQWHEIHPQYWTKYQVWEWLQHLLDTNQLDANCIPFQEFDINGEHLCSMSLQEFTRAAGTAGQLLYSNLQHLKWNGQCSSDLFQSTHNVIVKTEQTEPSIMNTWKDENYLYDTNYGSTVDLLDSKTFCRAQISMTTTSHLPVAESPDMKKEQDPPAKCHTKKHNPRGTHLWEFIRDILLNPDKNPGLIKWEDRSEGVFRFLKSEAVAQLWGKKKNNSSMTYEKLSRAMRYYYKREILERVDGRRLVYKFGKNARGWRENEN
Conditions: protein: recombinant; tags: N-terminal GST; dsDNA, one strand shown. An outline of the steps:
as §1

In another test the target is SPI1 (Homo sapiens, UniProt P17947 1-270). Conditions: protein: recombinant; tags: N-terminal GST; dsDNA, one strand shown. An outline of the steps: as §1
In another test the target is SPIB (Homo sapiens, UniProt Q01892 1-262). Conditions: protein: recombinant; tags: N-terminal GST; dsDNA, one strand shown. A digest of the protocol: as §1
In the next test the target is T6, ELK3 (Homo sapiens, UniProt P41970 1-407).
T6 sequence: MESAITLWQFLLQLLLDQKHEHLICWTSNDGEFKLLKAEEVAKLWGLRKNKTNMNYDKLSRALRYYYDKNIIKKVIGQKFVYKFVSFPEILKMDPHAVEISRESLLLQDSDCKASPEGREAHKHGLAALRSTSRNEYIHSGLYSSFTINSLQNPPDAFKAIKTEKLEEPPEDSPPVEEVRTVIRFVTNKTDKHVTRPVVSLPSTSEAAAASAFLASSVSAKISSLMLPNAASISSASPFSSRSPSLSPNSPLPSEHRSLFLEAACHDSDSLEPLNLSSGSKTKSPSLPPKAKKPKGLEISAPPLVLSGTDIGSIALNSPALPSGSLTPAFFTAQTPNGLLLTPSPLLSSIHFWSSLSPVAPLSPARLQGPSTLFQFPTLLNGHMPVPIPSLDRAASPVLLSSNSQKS
Conditions: protein: recombinant; tags: N-terminal GST; dsDNA, one strand shown. An outline of the steps:
as §1

The next test has as its target T7, FEV (Homo sapiens, UniProt Q99581 1-238).
T7 sequence: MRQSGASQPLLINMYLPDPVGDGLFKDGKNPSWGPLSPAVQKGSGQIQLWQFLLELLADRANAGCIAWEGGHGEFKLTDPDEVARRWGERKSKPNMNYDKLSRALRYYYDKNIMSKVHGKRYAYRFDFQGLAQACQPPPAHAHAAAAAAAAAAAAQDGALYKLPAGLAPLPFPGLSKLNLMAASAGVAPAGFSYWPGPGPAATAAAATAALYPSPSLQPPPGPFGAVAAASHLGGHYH
Conditions: protein: recombinant; tags: N-terminal GST; dsDNA, one strand shown. An outline of the steps:
as §1

Another test concerns the target ETV5 (Homo sapiens, UniProt P41161 1-510). Conditions: protein: recombinant; tags: N-terminal GST; dsDNA, one strand shown. An outline of the steps: as §1
The next test has as its target HSF1 (Homo sapiens, UniProt Q00613 1-529). Conditions: protein: recombinant; tags: N-terminal GST; chain copies: 3; dsDNA, one strand shown. An outline of the steps: as §1
Another test addresses T8, SPIC (Homo sapiens, UniProt Q8N5J4 1-248).
T8 sequence: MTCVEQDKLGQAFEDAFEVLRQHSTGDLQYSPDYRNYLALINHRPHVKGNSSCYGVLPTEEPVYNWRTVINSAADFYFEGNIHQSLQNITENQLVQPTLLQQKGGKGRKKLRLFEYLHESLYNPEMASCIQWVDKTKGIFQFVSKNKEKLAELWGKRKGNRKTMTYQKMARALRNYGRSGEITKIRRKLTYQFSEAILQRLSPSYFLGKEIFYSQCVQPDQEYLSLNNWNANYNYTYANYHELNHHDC
Conditions: protein: recombinant; tags: N-terminal GST; dsDNA, one strand shown. An outline of the steps:
as §1

The target of a further test is ELF4 (Homo sapiens, UniProt Q99607 1-663). Conditions: protein: recombinant; tags: N-terminal GST; dsDNA, one strand shown. An outline of the steps:
as §1

A further test concerns the target T9, ELK4 (Homo sapiens, UniProt P28324-2 1-405).
T9 sequence: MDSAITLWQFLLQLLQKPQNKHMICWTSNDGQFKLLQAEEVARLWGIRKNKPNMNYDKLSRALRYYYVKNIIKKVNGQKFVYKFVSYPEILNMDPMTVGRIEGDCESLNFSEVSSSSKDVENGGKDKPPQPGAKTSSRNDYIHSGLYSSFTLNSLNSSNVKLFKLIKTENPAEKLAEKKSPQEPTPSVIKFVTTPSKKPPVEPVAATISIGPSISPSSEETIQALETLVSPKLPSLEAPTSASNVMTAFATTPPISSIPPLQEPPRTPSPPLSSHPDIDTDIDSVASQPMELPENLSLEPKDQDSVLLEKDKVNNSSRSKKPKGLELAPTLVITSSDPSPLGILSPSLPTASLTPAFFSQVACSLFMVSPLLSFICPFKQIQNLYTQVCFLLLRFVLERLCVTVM
Conditions: protein: recombinant; tags: N-terminal GST; dsDNA, one strand shown. An outline of the steps:
as §1

For another test, the target named is T10, ETV2 (Homo sapiens, UniProt O00321 1-342).
T10 sequence: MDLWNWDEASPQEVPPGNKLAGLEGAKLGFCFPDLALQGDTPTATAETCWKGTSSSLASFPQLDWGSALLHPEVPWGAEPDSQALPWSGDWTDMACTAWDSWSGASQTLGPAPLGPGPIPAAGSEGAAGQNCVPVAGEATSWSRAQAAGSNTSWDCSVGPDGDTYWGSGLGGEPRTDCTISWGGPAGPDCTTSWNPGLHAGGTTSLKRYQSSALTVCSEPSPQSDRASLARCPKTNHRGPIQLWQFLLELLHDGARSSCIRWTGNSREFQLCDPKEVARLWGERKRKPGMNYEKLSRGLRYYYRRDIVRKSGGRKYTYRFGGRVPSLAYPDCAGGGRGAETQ
Conditions: protein: recombinant; tags: N-terminal GST; dsDNA, one strand shown. A digest of the protocol: as §1

Another test has as its target T11, ELF3 (Homo sapiens, UniProt P78545 1-371).
T11 sequence: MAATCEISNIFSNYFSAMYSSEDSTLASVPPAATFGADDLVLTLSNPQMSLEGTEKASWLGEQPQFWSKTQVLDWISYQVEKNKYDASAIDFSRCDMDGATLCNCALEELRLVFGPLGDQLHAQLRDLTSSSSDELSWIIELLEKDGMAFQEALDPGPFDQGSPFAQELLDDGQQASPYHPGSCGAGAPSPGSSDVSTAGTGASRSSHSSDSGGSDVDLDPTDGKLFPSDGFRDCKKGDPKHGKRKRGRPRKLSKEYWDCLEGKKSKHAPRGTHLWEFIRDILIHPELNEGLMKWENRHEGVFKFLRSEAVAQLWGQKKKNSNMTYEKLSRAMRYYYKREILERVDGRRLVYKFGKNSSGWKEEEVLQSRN
Conditions: protein: recombinant; tags: N-terminal GST; dsDNA, one strand shown. An outline of the steps:
as §1

Another test addresses CRX (Homo sapiens, UniProt O43186 1-299). Conditions: protein: recombinant; tags: N-terminal GST; dsDNA, one strand shown. An outline of the steps: as §1
A further test has as its target ETV1 (Homo sapiens, UniProt P50549 1-477). Conditions: protein: recombinant; tags: N-terminal GST; dsDNA, one strand shown. A digest of the protocol:
as §1

Chain of ELF1 (P32519 whole entry): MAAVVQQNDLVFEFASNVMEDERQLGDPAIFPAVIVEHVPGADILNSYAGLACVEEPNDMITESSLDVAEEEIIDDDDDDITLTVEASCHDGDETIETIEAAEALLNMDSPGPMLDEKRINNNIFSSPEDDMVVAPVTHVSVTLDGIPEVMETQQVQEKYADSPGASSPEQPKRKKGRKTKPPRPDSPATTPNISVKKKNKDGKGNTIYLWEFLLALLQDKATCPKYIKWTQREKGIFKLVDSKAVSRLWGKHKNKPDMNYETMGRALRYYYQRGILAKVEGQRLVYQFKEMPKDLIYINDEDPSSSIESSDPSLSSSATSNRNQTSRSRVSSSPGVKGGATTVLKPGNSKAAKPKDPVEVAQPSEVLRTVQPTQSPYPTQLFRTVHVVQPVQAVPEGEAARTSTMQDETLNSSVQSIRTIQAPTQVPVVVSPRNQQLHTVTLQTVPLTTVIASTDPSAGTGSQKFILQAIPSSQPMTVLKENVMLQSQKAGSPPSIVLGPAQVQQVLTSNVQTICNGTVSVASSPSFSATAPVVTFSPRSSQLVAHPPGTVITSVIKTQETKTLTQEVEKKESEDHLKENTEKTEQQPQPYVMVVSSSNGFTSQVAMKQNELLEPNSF
Chain of HSF1 (Q00613 whole entry): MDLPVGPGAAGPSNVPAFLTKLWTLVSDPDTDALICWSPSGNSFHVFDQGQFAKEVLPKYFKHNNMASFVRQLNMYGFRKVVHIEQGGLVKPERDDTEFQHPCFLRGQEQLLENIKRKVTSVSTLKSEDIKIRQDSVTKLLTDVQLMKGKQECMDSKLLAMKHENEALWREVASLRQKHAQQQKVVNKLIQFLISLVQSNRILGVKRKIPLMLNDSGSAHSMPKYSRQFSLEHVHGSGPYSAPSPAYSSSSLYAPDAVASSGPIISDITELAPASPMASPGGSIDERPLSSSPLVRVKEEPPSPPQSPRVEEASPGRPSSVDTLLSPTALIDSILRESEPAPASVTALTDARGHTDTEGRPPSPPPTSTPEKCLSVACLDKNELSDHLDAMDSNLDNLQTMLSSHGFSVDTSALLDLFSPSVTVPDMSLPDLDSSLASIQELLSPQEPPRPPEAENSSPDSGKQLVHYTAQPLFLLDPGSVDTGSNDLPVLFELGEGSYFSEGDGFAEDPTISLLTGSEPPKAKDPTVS
Chain of ETV5 (P41161 whole entry): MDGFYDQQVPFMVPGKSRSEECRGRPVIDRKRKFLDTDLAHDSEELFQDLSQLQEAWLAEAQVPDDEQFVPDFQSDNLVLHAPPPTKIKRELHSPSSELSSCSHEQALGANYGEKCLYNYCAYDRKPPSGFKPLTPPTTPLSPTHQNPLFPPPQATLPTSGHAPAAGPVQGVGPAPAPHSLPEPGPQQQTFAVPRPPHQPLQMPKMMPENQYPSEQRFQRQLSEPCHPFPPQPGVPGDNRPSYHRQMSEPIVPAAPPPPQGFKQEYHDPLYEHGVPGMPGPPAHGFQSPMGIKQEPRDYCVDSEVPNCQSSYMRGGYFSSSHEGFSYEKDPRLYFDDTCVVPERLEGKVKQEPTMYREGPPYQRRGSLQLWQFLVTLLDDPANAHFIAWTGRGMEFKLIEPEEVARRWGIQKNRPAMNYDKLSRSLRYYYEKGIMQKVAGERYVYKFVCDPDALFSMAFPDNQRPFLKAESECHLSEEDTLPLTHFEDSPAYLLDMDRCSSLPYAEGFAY
Chain of ETV1 (P50549 whole entry): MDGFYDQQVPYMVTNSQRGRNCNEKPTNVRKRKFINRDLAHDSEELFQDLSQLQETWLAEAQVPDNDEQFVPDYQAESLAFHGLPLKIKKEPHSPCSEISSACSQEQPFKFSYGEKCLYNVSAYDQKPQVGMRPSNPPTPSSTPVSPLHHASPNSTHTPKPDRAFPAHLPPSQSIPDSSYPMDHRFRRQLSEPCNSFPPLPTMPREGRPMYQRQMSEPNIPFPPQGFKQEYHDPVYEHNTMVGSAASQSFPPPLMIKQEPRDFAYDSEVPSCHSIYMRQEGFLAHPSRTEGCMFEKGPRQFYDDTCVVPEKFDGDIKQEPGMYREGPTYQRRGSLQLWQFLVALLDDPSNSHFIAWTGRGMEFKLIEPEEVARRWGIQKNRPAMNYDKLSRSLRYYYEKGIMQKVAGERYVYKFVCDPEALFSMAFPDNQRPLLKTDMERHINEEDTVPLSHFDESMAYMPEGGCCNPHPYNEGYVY
Chain of CRX (O43186 whole entry): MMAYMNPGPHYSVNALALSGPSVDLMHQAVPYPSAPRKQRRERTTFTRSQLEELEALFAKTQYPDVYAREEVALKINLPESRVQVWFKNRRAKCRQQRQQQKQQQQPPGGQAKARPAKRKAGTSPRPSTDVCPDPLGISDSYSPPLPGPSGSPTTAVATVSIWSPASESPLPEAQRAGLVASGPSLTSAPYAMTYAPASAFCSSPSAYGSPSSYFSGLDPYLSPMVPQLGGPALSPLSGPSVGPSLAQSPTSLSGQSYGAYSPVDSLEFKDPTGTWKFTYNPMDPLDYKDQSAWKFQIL
Chain of ELF4 (Q99607 whole entry): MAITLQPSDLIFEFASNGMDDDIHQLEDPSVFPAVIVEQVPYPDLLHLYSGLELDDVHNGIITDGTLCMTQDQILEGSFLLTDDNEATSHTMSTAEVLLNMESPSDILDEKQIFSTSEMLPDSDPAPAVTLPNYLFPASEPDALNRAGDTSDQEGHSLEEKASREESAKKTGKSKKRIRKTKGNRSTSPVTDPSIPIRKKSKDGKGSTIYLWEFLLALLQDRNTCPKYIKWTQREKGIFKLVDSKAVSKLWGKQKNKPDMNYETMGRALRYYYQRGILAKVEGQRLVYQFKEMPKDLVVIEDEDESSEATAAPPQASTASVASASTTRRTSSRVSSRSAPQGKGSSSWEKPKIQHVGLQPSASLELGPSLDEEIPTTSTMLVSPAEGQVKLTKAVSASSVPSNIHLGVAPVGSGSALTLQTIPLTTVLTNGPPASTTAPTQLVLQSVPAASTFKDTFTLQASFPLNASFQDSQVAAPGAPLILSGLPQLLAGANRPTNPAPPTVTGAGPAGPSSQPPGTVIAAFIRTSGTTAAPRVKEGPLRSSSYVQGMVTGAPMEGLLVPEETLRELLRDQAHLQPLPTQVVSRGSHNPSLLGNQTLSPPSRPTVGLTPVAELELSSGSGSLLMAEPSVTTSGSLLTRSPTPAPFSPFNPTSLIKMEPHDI
Chain of SPIB (Q01892 whole entry): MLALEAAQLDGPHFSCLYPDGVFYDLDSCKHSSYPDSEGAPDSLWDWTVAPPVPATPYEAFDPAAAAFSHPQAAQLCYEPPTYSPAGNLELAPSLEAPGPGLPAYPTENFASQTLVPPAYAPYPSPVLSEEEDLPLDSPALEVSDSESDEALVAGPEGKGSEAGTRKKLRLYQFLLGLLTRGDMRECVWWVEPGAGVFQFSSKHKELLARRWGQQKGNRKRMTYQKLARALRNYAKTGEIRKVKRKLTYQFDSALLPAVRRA

Take AGTATC: the binding signal with FLI1 is 1.09 fold enrichment (6-mer frequency, TF over GST control); with ELK1, 1.13 fold enrichment (6-mer frequency, TF over GST control); in the test with GABPA, 1.11 fold enrichment (6-mer frequency, TF over GST control); with ERG, 1.08 fold enrichment (6-mer frequency, TF over GST control); in the test with ELF1, 1.13 fold enrichment (6-mer frequency, TF over GST control); with EHF, 1.19 fold enrichment (6-mer frequency, TF over GST control). The binding signal in the test with SPI1 is 1.13 fold enrichment (6-mer frequency, TF over GST control); with SPIB it was 1.2 fold enrichment (6-mer frequency, TF over GST control); in the test with ELK3, 1.17 fold enrichment (6-mer frequency, TF over GST control); in the test with FEV it was 1.12 fold enrichment (6-mer frequency, TF over GST control); with ETV5 it was 1.18 fold enrichment (6-mer frequency, TF over GST control); with HSF1 it was 1.03 fold enrichment (6-mer frequency, TF over GST control). Also, the binding signal with SPIC is 1.14 fold enrichment (6-mer frequency, TF over GST control); with ELF4, 1.12 fold enrichment (6-mer frequency, TF over GST control); with ELK4, 1.1 fold enrichment (6-mer frequency, TF over GST control); with ETV2, 1.26 fold enrichment (6-mer frequency, TF over GST control); with ELF3, 1.16 fold enrichment (6-mer frequency, TF over GST control); in the test with CRX, 1.03 fold enrichment (6-mer frequency, TF over GST control). Moreover, the binding signal with ETV1 was 1.07 fold enrichment (6-mer frequency, TF over GST control).
